Calls of active or inactive are those of the source.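 How the source made its calls: active means RAM network inhibition above 8.4% in each of two replicates, 3 SD over the compound average; inconclusive means above 8.4% inhibition in only one replicate; inactive means 8.4% inhibition or less in each replicate.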
experiment: RAM signaling pathway blockade in yeast – S. cerevisiae, Pdr1DBD-CYC8 efflux-inhibited sensitized strain, primary screen (AID 1298);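 further: 0% = DMSO untreated cells without growth and 100% = 10 µM 1-NA-PP1 full growth; higher means more yeast growth rescued from 5-FOA killing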; settings: S. cerevisiae cbk1-as DSE1-URA3 strain, 5-FOA growth OD615, 2 d; at 50 µM; active compounds read high

Row | Compound | RAM network inhibition
1 | O=C1CC(c2ccc(S(=O)(=O)NCc3ccncc3)cc2)CN1 (stereo not drawn) | 1.15% (inactive)
2 | COc1ccc(Cl)cc1Nc1cc(C)nc2nc(C)nn12 | 3.45% (inactive)
3 | COc1ccccc1NC(=O)CSc1nnc(-c2ccccn2)n1Cc1ccco1 | 2.52% (inactive)
4 | Cc1ccccc1NC(=O)CCN1CCN(Cc2ccccc2)CC1 | 5.05% (inactive)
5 | O=C(c1ccc(CN2CCOCC2)cc1)N1CCN(Cc2ccccc2)CC1 | 12.1% (inactive)
6 | CCCCCC(C)n1[nH]c(=O)c2c(C)cc(C)nc21 (stereo not drawn) | 0.57% (inactive)
7 | CN1CCN(Cc2nc3c(c(=O)n(C)c(=O)n3C)n2CCc2ccccc2)CC1 | 2.53% (inactive)
8 | O=C(COc1cccc2ccccc12)N1CCN(c2ccccc2)CC1 | 11.7% (inactive)
9 | CCC(C)NC(=O)C1CN(S(=O)(=O)c2ccccc2)CCN1S(=O)(=O)c1ccccc1 (stereo not drawn) | 0.57% (inactive)
10 | COc1cc(C2N(c3ccc(Cl)cc3)C(=O)C3CCCN32)cc(OC)c1OC (stereo not drawn) | 0.21% (inactive)
11 | CC1CN(c2ncnc3c2cnn3-c2ccc(Cl)cc2)CC(C)O1 (stereo not drawn) | 3.95% (inactive)
12 | Cn1c(C(=O)NCc2cccs2)cc2c(=O)n(C)c3ccccc3c21 | 1.75% (inactive)
13 | O=C1C2CCCN2C(c2ccc(Br)cc2)N1c1ccc(F)cc1 (stereo not drawn) | 9.1% (inactive)
14 | N=c1n(-c2ccccc2)c(O)cc(=O)n1-c1ccccc1 | 6.52% (inactive)
15 | Cc1ccccc1-c1ccc(Nc2ccc(C(=O)N3CCOCC3)cc2)nn1 | -0.83% (inactive)
16 | Cc1ccccc1CSc1nnc(-c2ccco2)n1Cc1ccco1 | 0.99% (inactive)
17 | CCN1CCN(CC(=O)Nc2ccc3c(c2)OCCO3)C(=O)C1=O | 2.49% (inactive)
18 | CCN(CC)S(=O)(=O)c1ccc(C(=O)OCC(=O)N2CCN(C(=O)c3ccco3)CC2)cc1 | 1.24% (inactive)
19 | CCCCNC(=O)CS(=O)Cc1nc(-c2cccs2)oc1C (stereo not drawn) | 0.54% (inactive)
20 | Cn1c(=O)c(C(=O)Nc2ncccn2)c(O)c2ccccc21 | -1.44% (inactive)
21 | CCOc1cc(C2NC(=O)NC(O)(C(F)(F)F)C2C(=O)c2ccc(Cl)cc2)ccc1O (stereo not drawn) | -0.26% (inactive)
22 | CC(C)(CC(=O)O)Cc1nc(-c2ccc(Cl)cc2)no1 | -3.9% (inactive)
23 | COc1ccc(C2C(C#N)=C(N)Oc3n[nH]c(C)c32)cc1Cn1nnc2ccccc21 (stereo not drawn) | 7.2% (inactive)

From PubChem BioAssay
